From ChEMBL document CHEMBL4513216, “Probing the Open Global Health Chemical Diversity Library for Multistage-Active Starting Points for Next-Generation Antimalarials” (ACS Infect Dis, 2020) come the findings set out here.

Out of some 69,000 compounds screened, about 8,600 (12%) showed an effect of 50% or more. The list comes from a sample in which strong results are over-represented; it also holds similar structures and randomly drawn compounds.

The subject of the assay is Plasmodium berghei. Nature of the assay: Screen against P. berghei liver stage (PbLuc), transformed with Luciferase, at 10uM. It is filed as functional, HepG2. The note with it: tested at 10 uM.
Take `CN(Cc1ccc(C2CC(=O)Nc3n[nH]cc32)o1)S(C)(=O)=O` (stereo unspecified): the INHIBITION is -38.1%. As to `Cc1ccnc(C2(C)CCCN2S(=O)(=O)c2cccnc2)n1` (stereo unspecified), the INHIBITION was 21.2%. In the case of `CC(=O)N1CCc2nc(-c3ccc(F)cc3)nc(NC(C)C)c2CC1` it was 64.7%; in that of `O=C(c1cc(C2CC2)nc2onc(-c3ccccc3)c12)N1CC[C@H](O)C1`, 28.5%. The figure for `COCC(NC(=O)c1cn(-c2cccc(Cl)c2F)nn1)C1CC1` (stereo unspecified) is 51.2%. Take `O=C(c1cncc(NCC2COc3ccccc3C2)n1)N1CCOCC1` (stereo unspecified): the INHIBITION is 3.13%. The figure for `CC(C)(C)c1cc(=O)[nH]c(-c2ccccc2CN2CCCCCC2)n1` is -7.65%; for `COCCNC(=O)Cn1cc(OCc2ccc(F)cc2)c(=O)cc1C` it is 25.8%; for `Cc1nn(C)cc1C(=O)N1CCCC(n2cncn2)C1` (stereo unspecified) it is 9.14%. The figure for `CCc1noc(CN2CCCC2c2noc(C3CC3)n2)n1` (stereo unspecified) is 27.4%. In the case of `Cc1ccc(C(=O)N2CCCC(NC(=O)C(C)C)C2)c(O)c1` (stereo unspecified) it was 54.4%; in that of `CN(CC(=O)N1CCC(N(C)c2ccccc2)CC1)c1cnccn1`, 9.9%; in that of `CN(CC1CCCCC1)C(=O)c1ccc(-n2ncc(C#N)c2N)cc1`, 52.7%. Consider `CCOc1ccc(CN2CCN(C(=O)c3ccc(C)n3C)CC2)cc1`, for which the INHIBITION was 74.8%.

For the compound `Cc1ccc(CN2CCC3(CC2)C(=O)Nc2ccccc23)s1`, the INHIBITION is 23.5%.

As for `Cc1ccc(S(=O)(=O)N(C)c2ccsc2C(=O)NCC(C)C)cc1`, the INHIBITION is given as 28.4%. Turning to `CN(Cc1ccsc1)C(=O)CS(=O)(=O)Cc1ccc(Cl)c(Cl)c1`, the INHIBITION was found to be 9.32%. The figure for `Cc1occc(=O)c1OCC(=O)N1CCc2ccccc2C1` is -8.04%; for `COCC1CC2(CCN(S(=O)(=O)C3CC3)CC2)CN1c1ncccn1` (stereo unspecified) it is 19.5%; for `Cc1cnn(CCNCc2ccccc2C#N)c1` it is 51%.

For `NS(=O)(=O)CC1CCCN(C(=O)CCCC2CCCC2)C1` (stereo unspecified), the INHIBITION is reported as 43.8%.

For the compound `Cc1cc(-c2c[nH]nc2C2CCCCN2C(=O)c2ccccc2)on1` (stereo unspecified), the INHIBITION is on record as 23%. `CCc1ncc(C(=O)N2CCN(c3cnn(C)c(=O)c3)CC2)cn1`: the INHIBITION was determined as 45.8%. In the case of `CCNC(=O)[C@@H]1C[C@@H](NC(=O)CSC)CN1Cc1ccncc1` it was 29.6%; in that of `c1cnc(-c2nn3c(CN4CCCCCC4)nnc3s2)cn1`, 21.7%; in that of `CC(=O)N1N=C(c2ccccc2)OC1C(=O)NCCOc1ccccc1` (stereo unspecified), -12.2%. The figure for `NC(=O)COc1ccc(CNCc2c(F)cccc2F)cc1` is 31.1%; for `CCCNC(=O)c1ccc(S(=O)(=O)NCC2(COC)CCCC2)cc1` it is 89.7%; for `O=C(Cc1ccccc1)NCc1ccc(-c2ccccc2C(=O)O)cn1` it is 50.3%. The figure for `COCCC(=O)NCCc1nc2cc(-c3ccc(OC)cc3)ncn2n1` is 23.5%; for `N#Cc1ncn(CC(=O)N2CCCC2c2cccs2)n1` (stereo unspecified) it is 23.3%.

`COc1ccc(NC(=O)N2CCN(c3ncccn3)CC2)cn1`: the INHIBITION is recorded as -7.11%.

On to `COc1ccnc(CN2CCCC(CCc3ccccc3)C2)c1OC` (stereo unspecified), for which the INHIBITION was 75.7%. In the case of `CC1CCN(S(=O)(=O)N2CCC(Oc3cnccn3)CC2)CC1` it was 19.6%; in that of `COCC(=O)N1CCC2(C1)c1ccccc1S(=O)(=O)N2C` (stereo unspecified), 65.3%. The figure for `Cn1cc(N2C(=O)CC[C@@H]3[C@H]2CCN3Cc2cccc(C#N)c2)cn1` is -24.1%. In the case of `CNC(=O)NCC(=O)N1CCCC1Cc1cccc(F)c1` (stereo unspecified) it was 10.6%.

For `CCn1c(CNCC2CCCN2c2cccnn2)nc2ccccc21` (stereo unspecified), the INHIBITION was -0.113%. For `O=C(CC(F)(F)F)N1CCc2onc(Cn3cccn3)c2C1`, the INHIBITION stood at 32.4%. The figure for `COc1cccc(CNCc2cccnc2)c1` is 13.7%; for `CC(C)N1CCO[C@H]2CN(C(=O)Cc3ccsc3)C[C@H]21` it is 7.24%. The figure for `C[C@@H]1C[C@H](C(F)(F)F)n2nc(C3CCN(C(=O)C(C)(C)C)CC3)cc2N1` is 8.72%; for `O=C(CCc1ccc(Cl)s1)N1CCCC(N2CCNC2=O)C1` (stereo unspecified) it is 30%.

`CC(=O)N1CCN(CC(C)(O)c2cccc(C(F)(F)F)c2)CC1` (stereo unspecified): the INHIBITION is listed as 33.3%. Consider `Cc1nccn1-c1ccc(NC(=O)C2CCCN2Cc2ccoc2)cc1` (stereo unspecified), for which the INHIBITION was found to be 54.4%. `c1cnc(N2CCOC3(CCCN(c4cnccn4)C3)C2)nc1` (stereo unspecified): the INHIBITION is given as -13.7%.

Regarding `CCn1ncc2c1CCCC2NCc1cscn1` (stereo unspecified), the INHIBITION is on record as 35.4%. Regarding `COCc1nc(CN2CCOC(CN(C)c3cccnn3)C2)cs1` (stereo unspecified), the INHIBITION is on record as -8.11%. With `Cc1ccc(CCCC(=O)N2CCC(=O)Nc3cccnc32)s1`, the INHIBITION was 47.1%. Take `CN(Cc1csc(-c2cccs2)n1)C(=O)CCn1ccccc1=O`: the INHIBITION is given as -33%. The figure for `Cc1ccnc(SCC(=O)Nc2csc3nc(=O)c(C)nn23)n1` is 72.8%. In the case of `Cc1nnc2ccc(N3CCN(CCc4ccccn4)CC3)nn12` it was -57.4%. The figure for `COc1ccc(-c2nc(C(=O)NCC3CCOC3)cs2)cc1OC` (stereo unspecified) is 34.7%; for `Cc1ccc(C(=O)NCC(O)c2cnn(C)c2)c(Br)c1` (stereo unspecified) it is 29.7%; for `CN(C)c1ccc(C(=O)Nc2ccn(CCc3ccncc3)n2)cn1` it is -17.7%. Regarding `CC(=O)N1C[C@H]2CCCN(S(=O)(=O)c3ccc(Cl)s3)[C@H]2C1`, the INHIBITION turned out to be 3.48%.

With `CCc1nn(C)c(Cl)c1CN1C[C@@H](NC(=O)N(C)C)[C@H](C(C)C)C1`, the INHIBITION is 59.7%. In the case of `Cc1ccc(N2CCCN(C(=O)CCc3nccs3)CC2)nn1`, the INHIBITION turned out to be 3.73%.

For `NC(=O)C1CCN(C(=O)c2ccn(-c3cccc(Cl)c3)n2)C1` (stereo unspecified), the INHIBITION was determined as -1.14%. In the case of `Cc1ncccc1C(=O)NC1(c2cccc(F)c2)CCOCC1` it was 76.2%. For the compound `COCC(=O)N1CCCC(c2nc(N(C)C)ncc2-c2ccccc2)C1` (stereo unspecified), the INHIBITION amounted to 42.5%. With `CN1CCN(c2ccccc2NC(=O)NCC[S+](C)[O-])CC1` (stereo unspecified), the INHIBITION amounted to 39.3%. Take `CCCn1cc(-c2ccnc(NC3CCc4ccccc43)n2)c(C)n1` (stereo unspecified): the INHIBITION was 82.2%. The figure for `CN1CCN(Cc2noc(CC3CCc4ccccc43)n2)CC1` (stereo unspecified) is 42.1%; for `Cc1ccc(O)c(C(=O)N2CCC3(CCCNC3)C2)c1` (stereo unspecified) it is 42.1%. The figure for `Cc1cc(C2CCCN(C(=O)c3ccc(OCC4CC4)nc3)C2)n[nH]1` (stereo unspecified) is 20.4%; for `CCOC(C)C(=O)NCCNS(C)(=O)=O` (stereo unspecified) it is 19.3%. For `NS(=O)(=O)CCN1CCOC(c2ccc(Cl)cc2)C1` (stereo unspecified), the INHIBITION is listed as -51.9%. In the case of `CO[C@H]1CN(C(=O)c2nc(-c3ccccc3)[nH]c2C)CC[C@H]1N` it was 5.78%.

`Cc1ccc([C@]2(O)CC[C@H]3CN(Cc4cccnc4)C[C@H]32)nc1`: the INHIBITION is on record as 41.2%. Regarding `O=C(c1ccc2cc[nH]c2c1)N1CCC(Nc2cccnn2)CC1`, the INHIBITION turned out to be 11.4%.
